Shown are actives, neighbours in structure and some others; about 2% of the full set was active somewhere.
TDP-43 yeast inh – inhibitors of TDP-43 toxicity in yeast; Potency, µM (series often up to 46.1 µM), without a hit: top-dose growth rescue (activation), hits mostly activators; AID 652104; TDP-43 expressing yeast growth rescue, BacTiter-Glo, 24 h; 410,000 tested, 1.8% active; note: % of control where 0% means no effect; nearly all actives have a fitted effect of over 50% in size
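In this qHTS, compounds that restore growth of yeast expressing TDP-43 appear as activators. Cells (OD600=0.02, galactose medium, raffinose-pregrown) are incubated with compound 24 hr at 30 deg C and growth is quantified by BacTiter-Glo.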
FUS yeast rescue – FUS proteinopathy suppression in yeast. Potency, µM (top dose mostly 76.6 µM), actives largely listed as activators. 390,000 tested, 0.24% active. AID 1347120. S. cerevisiae FUS-expressing, growth rescue, OD600, 24 h;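 note: plate controls were DMSO vehicle for no effect and reference control for full effect; nearly all actives have a fitted effect of over 55% in size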
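Read-out: OD at 600 nm after 24hr at 30C, reporting rescue of FUS-induced yeast toxicity. Cells at OD 0.005 in galactose (2%) minimal medium; compounds tested in a dilution series; CP55940 titration from 92uM final as control.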
Glioma ERSR ind – inducers of ER stress response in human glioma cells | 420,000 tested, 0.02% active | Potency, µM, without a hit: at the highest dose activation, usual class: activators | U87-MG GRP78 promoter luciferase reporter, 16 h; note: series mostly up to about 76 µM; % of control where 0% means no effect; nearly all actives have a fitted effect of over 35% in size
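Stably transfected U87-MG human glioma cells carrying a GRP78-based luminescent sensor were seeded at 1000 cells/well, pin-dosed with compounds and incubated 16 h. Luciferase reagent was then added, and end-point luminescence was read after 10 min at room temperature.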
MBNL1 CUG block – MBNL1-poly(CUG) RNA binding inhibition | TR-FRET MBNL1-His/biotin-(CUG)12 binding, 665/545 ratio | Potency, µM (doses to about 57.5 µM), for the others: at the highest dose activity change, negative = inhibition, hits mostly inhibitors | 280,000 tested, 0.036% active | Q9NR56; active = well fitted inhibition curve with a large enough effect in the signal ratio, with a control signal flat, not every such curve was filed as active; inconclusive = small, poorly fitted or top-dose-only effect, or effect the other way, or a change in a side signal; inactive = no such curve, though single readings can be large or run the other way; the % refers to the signal ratio; note: % is set by controls: 0 for no effect and ±100 for the full control effect
Target sequence (Q9NR56 whole entry, looked up): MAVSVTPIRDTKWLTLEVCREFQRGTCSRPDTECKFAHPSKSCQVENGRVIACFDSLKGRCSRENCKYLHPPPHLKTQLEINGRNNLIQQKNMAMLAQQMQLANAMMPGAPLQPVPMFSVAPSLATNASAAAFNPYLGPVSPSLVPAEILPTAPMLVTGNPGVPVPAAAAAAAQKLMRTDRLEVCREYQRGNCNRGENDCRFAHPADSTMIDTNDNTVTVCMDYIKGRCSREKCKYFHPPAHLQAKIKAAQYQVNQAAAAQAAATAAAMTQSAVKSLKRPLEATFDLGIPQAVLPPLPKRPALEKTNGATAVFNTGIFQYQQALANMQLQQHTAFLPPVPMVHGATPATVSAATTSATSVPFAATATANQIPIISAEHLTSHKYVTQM
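MBNL1-His + Biotin-(CUG)12, cpd titration 92 nM–58 uM; Tb anti-His Ab 0.055 ng/ul, SA-XL665 5 nM (final); 60 min RT; ratiometric 665/545 nm, Ex 340 nm; normalized to buffer and full-complex controls.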
Abeta rescue – A-beta toxicity reversal in yeast; 410,000 tested, 0.063% active; Potency, µM (doses to about 46.1 µM), usual class: activators; yeast expressing A-beta42, growth rescue, OD600, 48 h; response scale: 0% DMSO, 100% iron-clioquinol control; note: nearly all actives have a fitted effect of over 55% in size
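Yeast A-beta toxicity model in growth medium with pinned compounds, 48 h at 30 C; growth read as absorbance at 600 nm. Normalized to FeCl3/clioquinol equimolar mix (positive) and DMSO (negative).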
aSyn yeast inh – inhibitors of alpha-synuclein toxicity in yeast. Yeast expressing alpha-synuclein, growth rescue, BacTiter-Glo, 24 h. Potency, µM (titrated, usually from 46.1 µM), inactives show at the highest dose growth rescue (activation), most hits filed as activators. 370,000 tested, 0.14% active. AID 652106; note: % of control where 0% means no effect; nearly all actives have a fitted effect of over 65% in size
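Rescue of yeast growth: cells expressing toxic alpha-synuclein, induced in galactose at OD600 0.02, incubated with compound 24 h at 30 C. ATP luminescence quantified growth; inhibitors of toxicity appear as activators.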
Starred values were filed as active, the others as inactive; i = inactive; ? = inconclusive; · = not tested or not shown; [ ] = another dose, or the depositor's remark. Unless noted, calls come from the whole dose curve; as a rule, active = well fitted curve in the direction sought with a large enough effect; inconclusive = small, poorly fitted or top-dose-only effect, or another doubt; inactive = no such curve, though single readings can be large; an effect the other way counts as inactive or inconclusive. Potency is the fitted concentration of half-maximal effect.

SMILES	TDP-43 yeast inh	FUS yeast rescue	Glioma ERSR ind	MBNL1 CUG block	Abeta rescue	aSyn yeast inh
COc1ccc2c(c1)OC(C)CN(CCNC(=O)c1cccc(N3CCNC3=O)c1)C2 (configuration not stated)	·	·	-2%	·	·	·
CCS(=O)(=O)NCCc1sc2nc(-c3ccc(OC)cc3)nn2c1C	40%	i	3%	·	i	·
COc1ccccc1-c1ccnc(-n2ncc(C(=O)NCc3cccc(C)n3)c2C)n1	·	·	-1%	·	·	·
CC1(C(=O)NS(=O)(=O)c2ccc(Cl)cc2)CCN1C(=O)Cc1cccc2ccccc12 (configuration not stated)	3%	i	-6%	·	i	0%
Cc1nn(CC(=O)OCCOc2ccc(Br)cc2)c(C)c1[N+](=O)[O-]	13µM*	i	-4%	-3%	i	6%
N#Cc1cn(CCOc2ccccc2F)c2ccccc12	?	i	6%	-2%	?	?
CCc1cc(=O)oc2cc3oc(C)c(C)c3cc12	3.5µM*	i	10%	-7%	i	4%
Cc1ccc2c(c1)C1CS(=O)(=O)N(C3CCCC3)C(=O)N1C2 (configuration not stated)	·	i	·	·	·	·
COc1ccc(N2C(=O)CC(Sc3n[nH]c(-c4ccccc4)n3)C2=O)cc1 (configuration not stated)	2µM*	i	-5%	5%	i	-8%
Cc1cc(CNC(=O)COc2cc(F)ccc2[N+](=O)[O-])c2ccccc2n1	·	i	-2%	?	i	-7%
Cc1cccc2cc(CN(Cc3nnnn3Cc3ccco3)C3CCCC3)c3nnnn3c12	7.1µM*	i	-1%	14%	i	?
Cc1nc(N2CCN(c3ccccc3)CC2)nc2c1C(=O)CCC2	13µM*	i	-1%	1%	i	23%
Cc1cc(NC(=S)NC(=O)C2CC2)ccc1Br	16µM*	i	3%	-9%	i	-37%
O=c1[nH][nH]c2c1[C@H](c1ccccc1)O[C@H](C1CCCCC1)C2	35µM*	?	·	·	i	5%
CCc1nc2c(OCCC3CCCCC3)cccn2c1N(C)C(=O)c1ccc(OC)cc1	-1%	22µM*	11%	·	i	7%
O=C(c1ccccc1)C(c1ccccc1)[n+]1csc2ccccc21 (configuration not stated)	·	·	-6%	·	·	·
Clc1ccc(Sc2cc(Cl)c(-c3ccccc3)nn2)cc1	7.9µM*	i	-5%	10%	i	-19%
CC1(c2nnc(-c3ccc(Cl)cc3)o2)CC(c2c(Cl)cccc2Cl)=NO1 (configuration not stated)	24%	i	-2%	-5%	i	-3%
O=C(COc1cc(F)ccc1[N+](=O)[O-])NCCCc1ccccc1	13µM*	i	-5%	7%	i	13%
CC(C)c1ccccc1NC(=O)CSc1nnc(COc2ccccc2)o1	?	i	-4%	·	i	·
N#C/C(=C\c1ccco1)Sc1nc2ccccc2s1	16µM*	i	13%	?	i	-13%
CCOC(=O)N1CCC(N2Cc3cccc(C(=O)Nc4ccc(CC)cc4)c3C2=O)CC1	25µM*	i	-1%	-1%	i	14%
O=C(Nc1cccc(N2CCC(NCc3cnn(-c4cccc(F)c4)c3)CC2)c1)c1ccncc1	·	·	-3%	·	·	·

Screens as filed in PubChem BioAssay.
